Assay [1] in a line: resazurin metabolic signal in HepG2 cells – cell-based, resazurin fluorescence, 24 h, PK04 Diversity Set, profiling panel (AID 1172). Particulars: HepG2 viability, higher = more signal.
A short description of assay [2]: budding yeast growth changes without added modifier – OD600, strain BY4716, 24 h, basal condition, primary screen (AID 1173). Particulars: S. cerevisiae BY4716 growth, OD600, 24 h; higher = more signal, called active from +8 up or from −8 down.
Assay [3] can be described thus: viability profiling in MM1S myeloma cells – cell-based, resazurin fluorescence, basal, 24 h, PK04 Diversity Set, profiling panel (AID 1174).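 Also: MM1S multiple myeloma cell line.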 To be noted: higher = more signal, called active from +8 up or from −8 down. On the technique in general: The colour change of resazurin is a common sign of viable cells or microbes.
Assay [4] concerns the target Dihydroorotate dehydrogenase (quinone), mitochondrial (Plasmodium falciparum (isolate 3D7)) (UniProt Q08210). In words: inhibition of P. falciparum DHODH – biochemical, C-terminal His tag, absorbance 600 nm, primary screen (AID 1175).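 Also: recombinant parasite enzyme with a five histidine tag at its C terminus.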 Particulars: PfDHODH enzyme, DCIP absorbance 600 nm; higher = more signal, called active from +8 up or from −8 down.
Assay [5] in a line: inhibition of PAO1 biofilm formation – strain PAO1, LB-PBS medium, absorbance 600 nm, primary screen (AID 1176). Particulars: P. aeruginosa PAO1 growth/biofilm, A600, 12 h; higher = more signal.
Assay [6] can be described thus: growth modulation of vineyard yeast isolate – strain RM11-1a, OD600, basal, 24 h, primary screen (AID 1177).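 Also: cultures grown under basal conditions with no added stressor.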 To be noted: S. cerevisiae RM11-1a growth, OD600, 24 h; higher = more signal, called active from +8 up or from −8 down.
The nature of assay [7]: growth of efflux-deficient E. coli DRC39 – strain DRC39, OD650, 24 h, E. coli filamentation inducers, primary screen (AID 1178).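 Also: growth measured as culture turbidity by optical density at 650 nm.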 Particulars: E. coli DRC39 acrAB, higher = more signal, called active from +8 up or from −8 down.
Assay [8] in a line: growth of efflux-deficient E. coli DRC39 – strain DRC39, OD650, 48 h, E. coli filamentation inducers, primary screen (AID 1179).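 Also: screen aims at cell division blockers that make cells filament.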 To be noted: E. coli DRC39 delta-acrAB growth, higher = more signal, called active from +8 up or from −8 down.
Assay [9] in a line: viability profiling in RPMI8226 myeloma cells – cell-based, resazurin fluorescence, basal, 24 h, PK04 Diversity Set, profiling panel (AID 1180).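 Also: RPMI8826 multiple myeloma cell line at 5000 cells per well.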 Particulars: higher = more signal.
Assay [10] has as its target E3 ubiquitin-protein ligase XIAP (Homo sapiens) (UniProt P98170). Description: small molecules binding XIAP protein – biophysical, small-molecule microarray, fluorescence 635 nm, primary screen (AID 1181).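 Also: score merges 667 nm emission and signal to noise over triplicate slides.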 To be noted: higher = more signal.
Assay [11] concerns XIP peptide (Xip251-270) binding. Description: XIP fragment 251-270 binding compounds – biochemical, small-molecule microarray, fluorescence 635/667 nm, 0.1 µg/mL protein, primary screen (AID 1182). Particulars: fluorescent protein binding, 635 nm, higher = more signal, called active from +8 up or from −8 down.
Another assay concerns XIP peptide (Xip251-270). In words: compounds binding XIP fragment 251-270 – biochemical, small-molecule microarray, fluorescence 635/667 nm, 0.5 µg/mL protein, primary screen (AID 1183). To be noted: fluorescence 635 nm, higher = more signal.
Assay [12] can be described thus: blood-stage malaria parasite viability loss – strain 3D7, DAPI fluorescence, 100 nL, primary screen (AID 1184).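 Also: parasites grown inside human red blood cells in medium with human serum.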 To be noted: P. falciparum 3D7 growth, 3 d, higher = more signal.
For assay [13], the target named is Homeobox protein Hox-A13 (Mus musculus) (UniProt Q62424). Description: disruptors of Hoxa13 oligonucleotide interaction – biochemical, fluorescence polarization, labeled oligonucleotide, primary screen (AID 1185). To be noted: Hoxa13:DNA binding, 15 min, higher = more signal, called active from +8 up or from −8 down. A general note: Fluorescence polarisation rises when a labelled molecule tumbles more slowly, as on binding a larger partner.
Chain of Homeobox protein Hox-A13 (Mus musculus) (Q62424 whole entry, looked up): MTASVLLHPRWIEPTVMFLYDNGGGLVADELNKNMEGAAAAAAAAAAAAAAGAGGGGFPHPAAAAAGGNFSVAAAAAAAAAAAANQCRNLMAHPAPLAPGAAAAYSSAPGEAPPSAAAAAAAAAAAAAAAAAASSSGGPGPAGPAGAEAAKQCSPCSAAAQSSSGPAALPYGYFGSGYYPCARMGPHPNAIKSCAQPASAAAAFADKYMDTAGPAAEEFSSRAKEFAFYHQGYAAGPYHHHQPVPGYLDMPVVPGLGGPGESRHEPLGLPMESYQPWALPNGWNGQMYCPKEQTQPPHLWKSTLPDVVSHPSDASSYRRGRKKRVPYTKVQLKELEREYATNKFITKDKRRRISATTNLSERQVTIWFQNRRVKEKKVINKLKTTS

Assay [14] in a line: blockers of DNA damage checkpoint Chk1 activation – imaging, HeLa, hydroxyurea, phospho-Chk1 antibody, percent positive cells, primary screen (AID 1186). To be noted: hydroxyurea-induced phospho-Chk1 immunofluorescence imaging, higher = more signal.
The nature of assay [15]: blockers of DNA damage checkpoint Chk1 activation – imaging, HeLa, hydroxyurea, phospho-Chk1 nuclear intensity, primary screen (AID 1187). Particulars: hydroxyurea-induced phospho-Chk1 immunofluorescence imaging, higher = more signal.

Calls of active or inactive are those of the source. Unless noted, no rule for the calls is given here.

Chain of Dihydroorotate dehydrogenase (quinone), mitochondrial (Plasmodium falciparum (isolate 3D7)) (Q08210 whole entry, looked up): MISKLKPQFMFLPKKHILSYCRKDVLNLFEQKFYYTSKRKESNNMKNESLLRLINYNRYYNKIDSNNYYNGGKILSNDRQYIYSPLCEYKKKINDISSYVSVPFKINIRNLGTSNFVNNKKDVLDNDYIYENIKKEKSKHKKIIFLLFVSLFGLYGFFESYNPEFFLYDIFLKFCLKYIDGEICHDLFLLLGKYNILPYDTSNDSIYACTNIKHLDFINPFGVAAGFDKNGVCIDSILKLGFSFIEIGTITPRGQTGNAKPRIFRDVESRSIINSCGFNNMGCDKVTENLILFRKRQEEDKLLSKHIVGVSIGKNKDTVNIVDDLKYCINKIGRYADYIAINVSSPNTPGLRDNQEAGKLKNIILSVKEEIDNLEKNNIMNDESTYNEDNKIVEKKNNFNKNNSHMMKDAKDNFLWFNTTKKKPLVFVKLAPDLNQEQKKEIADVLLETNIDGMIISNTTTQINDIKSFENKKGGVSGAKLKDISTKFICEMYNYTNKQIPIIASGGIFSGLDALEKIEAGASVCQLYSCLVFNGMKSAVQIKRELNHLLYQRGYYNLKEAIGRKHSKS
Chain of E3 ubiquitin-protein ligase XIAP (Homo sapiens) (P98170 whole entry, looked up, the tested form may be a part): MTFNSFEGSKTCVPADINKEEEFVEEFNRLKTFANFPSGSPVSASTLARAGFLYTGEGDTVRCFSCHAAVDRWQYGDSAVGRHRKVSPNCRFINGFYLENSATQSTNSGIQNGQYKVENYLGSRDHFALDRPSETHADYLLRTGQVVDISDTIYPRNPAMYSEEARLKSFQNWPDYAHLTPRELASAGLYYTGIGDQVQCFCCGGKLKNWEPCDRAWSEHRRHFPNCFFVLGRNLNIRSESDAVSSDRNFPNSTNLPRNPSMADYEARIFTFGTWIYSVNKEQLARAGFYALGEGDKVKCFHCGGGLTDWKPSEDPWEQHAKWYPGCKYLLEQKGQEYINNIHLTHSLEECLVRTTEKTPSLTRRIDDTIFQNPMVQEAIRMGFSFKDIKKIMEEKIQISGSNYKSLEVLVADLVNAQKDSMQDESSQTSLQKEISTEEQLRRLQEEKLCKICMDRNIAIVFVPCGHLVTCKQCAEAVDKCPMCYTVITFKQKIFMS

Regarding `COc1ccc(C#Cc2ccc3c(c2)[C@]2(C(=O)N3)[C@H](C(=O)N3CCCCCCC3)[C@H]3C(=O)O[C@H](c4ccccc4)[C@H](c4ccccc4)N3[C@@H]2c2ccc(O)cc2)cc1`, the z-score was 0.629 in assay [1]; 0.299 (inactive) in assay [2]; 0.697 (inactive) in [3]; 1.19 (inactive) in assay [5]; 0.136 (inactive) in assay [6]; -0.45 (inactive) in assay [7]. In addition, the z-score in assay [8] was -0.601 (inactive); in assay [9] it was 0.428; in [12], -1.56; in assay [13], 0.625 (inactive); in [14], -0.25 (inactive); in [15], -0.372 (inactive). The composite z-score in assay [4] was -8.52 (active); in [10], -0.0149; in assay [11] it was 2.34 (inactive); in the assay on XIP peptide (Xip251-270), 0.755.

Regarding `COCCCNC(=O)[C@@]1(c2ccc([N+](=O)[O-])cc2)CC(=O)N(CC23CC4CC(CC(C4)C2)C3)[C@@H]1c1ccc(CO)cc1I`, the z-score in [1] was -2.61; in assay [2], 1.02 (inactive); in assay [3], -3.15 (inactive); in [5], 0.457 (inactive); in assay [6], 2.43 (inactive); in [7] it was -0.0284 (inactive). The z-score in [8] is -0.107 (inactive); in assay [9], -3.52; in [12], -1.13; in [13] it was -4.38 (inactive); in [14], 0.568 (inactive); in assay [15], 0.885 (inactive). In addition, the composite z-score in assay [4] was 1.11 (inactive); in [10], 0.144; in assay [11] it was 1.15 (inactive); in the assay on XIP peptide (Xip251-270), 0.383.

As to `O=c1cccc(-c2ccco2)o1`, the z-score in [1] was -0.675; in assay [2], -0.216 (inactive); in assay [3] it was 0.0232 (inactive); in assay [5], 0.092 (inactive); in [6], -0.231 (inactive); in assay [7] it was -0.644 (inactive). In addition, the z-score in assay [8] is -0.338 (inactive); in [9], -0.258; in assay [12] it was 2.05; in assay [13] it was -1.92 (inactive); in assay [14], 0.0593 (inactive); in assay [15] it was -0.106 (inactive). Also, the composite z-score in assay [4] was -1.85 (inactive); in [10] it was -0.179; in [11], -0.103 (inactive); in the assay with XIP peptide (Xip251-270), 0.337.

Regarding `[N-]=[N+]=Nc1ccccc1C[C@]1(C(=O)O)N=C(c2ccc(OCCCO)cc2)O[C@H]1c1ccccc1N=[N+]=[N-]`, the z-score was 0.675 in assay [1]; -2.36 (inactive) in assay [2]; -0.0953 (inactive) in assay [3]; 1.13 (inactive) in assay [5]; -0.296 (inactive) in [6]; 2.43 (inactive) in assay [7]. For the same compound, the z-score in [8] was 0.76 (inactive); in assay [9] it was -0.215; in assay [12] it was -1.5; in [13], -4.13 (inactive); in [14] it was -0.281 (inactive); in assay [15], 0.0939 (inactive). Moreover, the composite z-score in [4] is 0.463 (inactive); in assay [10], -0.145; in [11], 0.466 (inactive); in the assay on XIP peptide (Xip251-270) it was 0.532.

Regarding `C=C(/C(=C/C[C@@H](OC(C)=O)c1ccc(OCCO)cc1)c1cc(C(=O)OC)ccc1OC)C(C)C`, the z-score in assay [1] was -0.459; in [2], -0.0855 (inactive); in [3], -0.53 (inactive); in assay [5], 0.437 (inactive); in assay [6], 0.492 (inactive); in assay [7], -0.0333 (inactive). For the same compound, the z-score in assay [8] was 0.0954 (inactive); in assay [9], -0.161; in assay [12] it was -3; in assay [13] it was -4.3 (inactive); in [14], 0.38 (inactive); in assay [15], 0.578 (inactive). Besides, the composite z-score is -5.7 (inactive) in assay [4], 0.0546 in assay [10], 0.96 (inactive) in assay [11] and 0.819 in the assay on XIP peptide (Xip251-270).

In the case of `COC(=O)C1=CC(CCCO)=CC(c2ccc(CN3CCCC3)cc2)N(Cc2cc3c(cc2Br)OCO3)C=C1C(=O)OC` (centres undefined), the z-score in [1] was 0.3; in assay [2] it was 0.0793 (inactive); in assay [3], -0.119 (inactive); in [5], 0.214 (inactive); in assay [6] it was 0.73 (inactive); in assay [7], 0.463 (inactive). Further, the z-score was 0.67 (inactive) in assay [8]; -0.0377 in [9]; -1.41 in assay [12]; -3.44 (inactive) in assay [13]; 0.119 (inactive) in assay [14]; 0.656 (inactive) in assay [15]. In addition, the composite z-score in [4] is 0.214 (inactive); in [10], -0.0102; in [11], 2.27 (inactive); in the assay on XIP peptide (Xip251-270), 0.727.

Turning to `C=C(CCCC)C(=O)CC[C@H](OC(C)=O)c1ccc(OCCO)cc1`, the z-score in assay [1] is 0.574; in assay [2] it was -3.3 (inactive); in [3] it was -0.464 (inactive); in assay [5], 0.0022 (inactive); in [6] it was -2.33 (inactive); in assay [7], -0.0158 (inactive). In addition, the z-score in [8] is 0.539 (inactive); in [9], -0.939; in assay [12] it was -3.07; in assay [13], -6.07 (inactive); in assay [14] it was -0.427 (inactive); in assay [15], -0.523 (inactive). Besides, the composite z-score in assay [4] was -0.788 (inactive); in [10] it was 0.648; in assay [11], 0.783 (inactive); in the assay with XIP peptide (Xip251-270), 0.227.

In the case of `[N-]=[N+]=NC[C@H](Cc1ccccc1)NC(=O)c1ccccc1`, the z-score in assay [1] is 0.198; in assay [2], -3.7 (inactive); in assay [3] it was 1.46 (inactive); in assay [5], -0.382 (inactive); in assay [6], -0.401 (inactive); in assay [7], 0.487 (inactive). Also, the z-score in assay [8] was 0.352 (inactive); in assay [9], 0.839; in assay [12], -0.855; in [13], -0.271 (inactive); in assay [14], 0.0506 (inactive); in assay [15], 0.216 (inactive). Further, the composite z-score in assay [4] was -0.178 (inactive); in assay [10], -0.394; in [11] it was -0.359 (inactive); in the assay on XIP peptide (Xip251-270), 0.108.

`C=C(CCCC)C(=O)CC[C@H](OC(=O)c1ccccc1-c1ccccc1C(=O)O)c1ccccc1OCCO`: the z-score in assay [1] was -1.08; in assay [2], -1.45 (inactive); in [3], -0.976 (inactive); in [5], 0.91 (inactive); in [6] it was -0.0444 (inactive); in [7], 0.506 (inactive). Further, the z-score was 0.237 (inactive) in assay [8]; -1.03 in assay [9]; -2.61 in assay [12]; -5.63 (inactive) in assay [13]; -0.309 (inactive) in [14]; -0.102 (inactive) in [15]. Besides, the composite z-score was -0.824 (inactive) in assay [4], 0.0416 in assay [10], 0.267 (inactive) in [11] and 0.0422 with XIP peptide (Xip251-270).

(Values after PubChem BioAssay.)
